{"source": "PubChem BioAssay (NCI)", "experiment_in_all_cases": "NCI-60 one-dose screen, 48 h (100 = growth as untreated, 0 = no growth, -100 = all killed)", "conditions_in_all_cases": "10 µM", "key": {"SK-MEL-2 melanoma": {"test_system": "SK-MEL-2 melanoma"}, "EKVX NSCLC": {"test_system": "EKVX NSCLC"}, "SN12C renal": {"test_system": "SN12C renal"}, "TK-10 renal": {"test_system": "TK-10 renal"}, "ACHN renal": {"test_system": "ACHN renal"}, "CAKI-1 renal": {"test_system": "CAKI-1 renal"}, "A498 renal": {"test_system": "A498 renal"}, "CCRF-CEM leukemia": {"test_system": "CCRF-CEM leukemia"}, "MOLT-4 leukemia": {"test_system": "MOLT-4 leukemia"}}, "note": "This is part of a sample that, as a whole, favours compounds with a hit. Of some 83,000 tested, about 20% had one in any assay.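 How to read the values: 0–100, growth inhibition (40 = 60% inhibited); 0, no net growth; -100 to 0, cell death (-40 = 40% of starting cells died; -100 = all dead).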 A number with no mark means an inactive call. Active and inactive are the calls of the source. The calls were made as follows: active = growth percent below 10; inactive = the rest."}
{"smiles": "O=C1Nc2ccc(Cl)cc2/C1=C/c1ccc(OCc2ccc(Br)cc2F)cc1", "values": [{"measurement": "growth", "setting": "SK-MEL-2 melanoma", "value": 80, "unit": "%"}, {"measurement": "growth", "setting": "EKVX NSCLC", "value": 41, "unit": "%"}, {"measurement": "growth", "setting": "SN12C renal", "value": 34.2, "unit": "%"}, {"measurement": "growth", "setting": "TK-10 renal", "value": 18.6, "unit": "%"}, {"measurement": "growth", "setting": "ACHN renal", "value": "3.32% (active)"}, {"measurement": "growth", "setting": "CAKI-1 renal", "value": 28.9, "unit": "%"}, {"measurement": "growth", "setting": "A498 renal", "value": "4.76% (active)"}, {"measurement": "growth", "setting": "CCRF-CEM leukemia", "value": 43.1, "unit": "%"}, {"measurement": "growth", "setting": "MOLT-4 leukemia", "value": 63.5, "unit": "%"}]}
{"smiles": "O=C(Cn1nc(-c2ccccc2)ccc1=O)NN1C(=O)c2ccccc2C1=O", "values": [{"measurement": "growth", "setting": "SK-MEL-2 melanoma", "value": 104, "unit": "%"}, {"measurement": "growth", "setting": "EKVX NSCLC", "value": 101, "unit": "%"}, {"measurement": "growth", "setting": "SN12C renal", "value": 123, "unit": "%"}, {"measurement": "growth", "setting": "TK-10 renal", "value": 105, "unit": "%"}, {"measurement": "growth", "setting": "ACHN renal", "value": 99, "unit": "%"}, {"measurement": "growth", "setting": "CAKI-1 renal", "value": 95.3, "unit": "%"}, {"measurement": "growth", "setting": "A498 renal", "value": 103, "unit": "%"}, {"measurement": "growth", "setting": "CCRF-CEM leukemia", "value": 102, "unit": "%"}, {"measurement": "growth", "setting": "MOLT-4 leukemia", "value": 108, "unit": "%"}]}
{"smiles": "CN1CCCN(Cc2ccc(C(=O)Nc3cccc(Nc4ccc5cc(O)ccc5n4)c3)cc2C(F)(F)F)CC1", "values": [{"measurement": "growth", "setting": "SK-MEL-2 melanoma", "value": 111, "unit": "%"}, {"measurement": "growth", "setting": "EKVX NSCLC", "value": 71.1, "unit": "%"}, {"measurement": "growth", "setting": "SN12C renal", "value": 86.8, "unit": "%"}, {"measurement": "growth", "setting": "TK-10 renal", "value": 134, "unit": "%"}, {"measurement": "growth", "setting": "ACHN renal", "value": 86.4, "unit": "%"}, {"measurement": "growth", "setting": "CAKI-1 renal", "value": 74.7, "unit": "%"}, {"measurement": "growth", "setting": "A498 renal", "value": 139, "unit": "%"}, {"measurement": "growth", "setting": "CCRF-CEM leukemia", "value": "-9.62% (active)"}, {"measurement": "growth", "setting": "MOLT-4 leukemia", "value": "-6.61% (active)"}]}
{"smiles": "CCCS(=O)(=O)c1oc(-c2ccc(F)cc2)nc1S(=O)(=O)c1ccc(F)cc1", "values": [{"measurement": "growth", "setting": "SK-MEL-2 melanoma", "value": 36.7, "unit": "%"}, {"measurement": "growth", "setting": "EKVX NSCLC", "value": 82.8, "unit": "%"}, {"measurement": "growth", "setting": "SN12C renal", "value": "-85.4% (active)"}, {"measurement": "growth", "setting": "TK-10 renal", "value": "-97.2% (active)"}, {"measurement": "growth", "setting": "ACHN renal", "value": "-100% (active)"}, {"measurement": "growth", "setting": "CAKI-1 renal", "value": "-92.2% (active)"}, {"measurement": "growth", "setting": "A498 renal", "value": 113, "unit": "%"}, {"measurement": "growth", "setting": "CCRF-CEM leukemia", "value": "-51.3% (active)"}]}
{"smiles": "CCOC(=O)CNC(=O)CN(Cc1ccccc1)C(=O)[C@@]1(C)CCC[C@]2(C)[C@H]3C[C@H]4C(C(C)C)=C[C@]3(CC[C@H]21)[C@@H]1C(=O)OC(=O)[C@@H]14", "values": [{"measurement": "growth", "setting": "SK-MEL-2 melanoma", "value": 82.3, "unit": "%"}, {"measurement": "growth", "setting": "EKVX NSCLC", "value": 67.6, "unit": "%"}, {"measurement": "growth", "setting": "SN12C renal", "value": 69, "unit": "%"}, {"measurement": "growth", "setting": "TK-10 renal", "value": 90.3, "unit": "%"}, {"measurement": "growth", "setting": "ACHN renal", "value": 57, "unit": "%"}, {"measurement": "growth", "setting": "CAKI-1 renal", "value": 88.3, "unit": "%"}, {"measurement": "growth", "setting": "A498 renal", "value": 110, "unit": "%"}, {"measurement": "growth", "setting": "CCRF-CEM leukemia", "value": 15.6, "unit": "%"}, {"measurement": "growth", "setting": "MOLT-4 leukemia", "value": 27.8, "unit": "%"}]}
{"smiles": "CCCn1c(=O)c2[nH]c(-c3ccc(OCc4nc5ccc(C(F)(F)F)cc5[nH]4)cc3)nc2n(CCC)c1=O", "values": [{"measurement": "growth", "setting": "SK-MEL-2 melanoma", "value": 66.8, "unit": "%"}, {"measurement": "growth", "setting": "EKVX NSCLC", "value": 53.2, "unit": "%"}, {"measurement": "growth", "setting": "SN12C renal", "value": 53.5, "unit": "%"}, {"measurement": "growth", "setting": "TK-10 renal", "value": 96.2, "unit": "%"}, {"measurement": "growth", "setting": "ACHN renal", "value": 64.7, "unit": "%"}, {"measurement": "growth", "setting": "CAKI-1 renal", "value": 43.6, "unit": "%"}, {"measurement": "growth", "setting": "A498 renal", "value": 51.1, "unit": "%"}, {"measurement": "growth", "setting": "CCRF-CEM leukemia", "value": 35.3, "unit": "%"}, {"measurement": "growth", "setting": "MOLT-4 leukemia", "value": 11.5, "unit": "%"}]}
{"smiles": "Cc1nc2c(cnn2-c2ccccc2)c(=O)n1-c1ccc(NC(=O)c2ccc(F)cc2)cc1", "values": [{"measurement": "growth", "setting": "SK-MEL-2 melanoma", "value": 77.9, "unit": "%"}, {"measurement": "growth", "setting": "EKVX NSCLC", "value": 30.2, "unit": "%"}, {"measurement": "growth", "setting": "SN12C renal", "value": 74.4, "unit": "%"}, {"measurement": "growth", "setting": "TK-10 renal", "value": 71, "unit": "%"}, {"measurement": "growth", "setting": "ACHN renal", "value": 61, "unit": "%"}, {"measurement": "growth", "setting": "CAKI-1 renal", "value": 65.7, "unit": "%"}, {"measurement": "growth", "setting": "A498 renal", "value": 86.8, "unit": "%"}, {"measurement": "growth", "setting": "CCRF-CEM leukemia", "value": 34.8, "unit": "%"}, {"measurement": "growth", "setting": "MOLT-4 leukemia", "value": "5.38% (active)"}]}
{"smiles": "C=C1CCC2C3(C)COC(c4c(F)cccc4F)OC3CCC2(C)C1C/C=C1/C(=O)OCC1O", "note": "(stereo not given)", "values": [{"measurement": "growth", "setting": "SK-MEL-2 melanoma", "value": "-44.7% (active)"}, {"measurement": "growth", "setting": "EKVX NSCLC", "value": "3.87% (active)"}, {"measurement": "growth", "setting": "SN12C renal", "value": "-24.1% (active)"}, {"measurement": "growth", "setting": "TK-10 renal", "value": "-23.2% (active)"}, {"measurement": "growth", "setting": "ACHN renal", "value": "-97.8% (active)"}, {"measurement": "growth", "setting": "CAKI-1 renal", "value": "2.15% (active)"}, {"measurement": "growth", "setting": "A498 renal", "value": 141, "unit": "%"}, {"measurement": "growth", "setting": "CCRF-CEM leukemia", "value": 13.9, "unit": "%"}, {"measurement": "growth", "setting": "MOLT-4 leukemia", "value": 11.4, "unit": "%"}]}
{"smiles": "O=c1nc(-c2ccccc2)cc(-c2cc3ccccc3nc2Cl)[nH]1", "values": [{"measurement": "growth", "setting": "SK-MEL-2 melanoma", "value": 82.8, "unit": "%"}, {"measurement": "growth", "setting": "EKVX NSCLC", "value": 61.6, "unit": "%"}, {"measurement": "growth", "setting": "SN12C renal", "value": 20.7, "unit": "%"}, {"measurement": "growth", "setting": "TK-10 renal", "value": 87.7, "unit": "%"}, {"measurement": "growth", "setting": "ACHN renal", "value": 39.1, "unit": "%"}, {"measurement": "growth", "setting": "CAKI-1 renal", "value": 56.6, "unit": "%"}, {"measurement": "growth", "setting": "A498 renal", "value": 104, "unit": "%"}, {"measurement": "growth", "setting": "CCRF-CEM leukemia", "value": "-29.3% (active)"}, {"measurement": "growth", "setting": "MOLT-4 leukemia", "value": "-18.7% (active)"}]}
